Inconclusive results are not listed. Calls follow the shape of the dose curve; as a rule, active = well fitted curve in either direction with a large enough effect (not every such curve was filed as active); inconclusive = small, poorly fitted or top-dose-only effect, or another doubt; inactive = flat fitted curve, though single readings scatter.
Assay: AP1 Signaling Pathway (AID 357);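 also: ME-180 reporter cells stimulated with EGF at its EC50 level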
Conditions: ME-180 (cervical carcinoma) AP-1-bla reporter, EGF-induced, beta-lactamase ratio, 5 h; at 7.69 µM (top of the series) unless noted
Source text: NCGC Assay Overview: Activator protein-1 (AP-1), a transcription factor, plays an important role in tumor genesis by regulating genes involved in cell proliferation, differentiation, apoptosis, and angiogenesis. AP-1 activity is induced by a complex network of signaling pathways that involves extracellular signals, such as growth factors. The AP-1 protein complex formed from c-Fos and c-Jun binding to the AP-1 response element results in transcriptional activation of genes containing such elements within their promoter. Low molecular weight molecules have been discovered and developed to modulate various components of these signaling pathways, for example, MAP kinase inhibitors. However, many points of pathway modulation remain untested due to the lack of chemical probes making this signaling locus of general interest. Using a beta-lactamase reporter-gene under control of the AP-1 response element, a cell-based assay [CellSensor(TM) AP-1-bla ME-180 developed by Invitrogen Corp.] was used to measure EGF-induced signaling. Library compounds were measured for their ability to modulate positively or negatively the action of EC50 EGF on reporter gene activity. Compounds were screened in a titration series in 1536-well format. Positive and negative modulators were identified based on the AC50 values derived from the screening data.
NCGC Assay Protocol Summary: 2500 cells/5uL in Opti-MEM medium containing 0.5% dialyzed FBS, 0.1 mM NEAA, 1 mM sodium pyruvate and 10 mM HEPES was dispensed into 1536-well plates and cells were cultured at 37 degrees Celsius overnight. […] After centrifugation at 1000 rpm for 2 seconds the plates were incubated at 37 degrees Celsius for 5 hours. 1 uL of CCF4-dye mixture was added to each well. After incubated at room temperature for 2.5 hours the plates were measured on an EnVision plate reader at Excitation 405nm, Emission1=460nm and Emission 2=530nm. The %Activity was determined from the ratio of 460nm/530nm.
% is scaled to controls: 0 for no effect and ±100 for the full control effect.

Activity change, negative = inhibition, inactive:
CN(C)c1nc(-c2ccc3c(c2)OCO3)nc2ccccc12 9.5%, CN1CCN(c2ncc3nc(CCc4ccccc4)c(=O)n(CCc4ccccc4)c3n2)CC1 -6.08%, Cc1nc2cnc(OCc3ccccc3)nc2n(CCc2ccccc2)c1=O 2.1%, Clc1ccccc1NN(Cc1ccncc1)c1ccccc1Cl -14.2%, COCCn1c(=O)c(CCc2ccccc2)nc2cnc(Oc3ccccc3)nc21 -27.4%, COc1ccc(-c2nc3cnc(N4CCOCC4)nc3n(-c3ccc(OC)cc3)c2=O)cc1 -5.89%, COc1ccc2[nH]cc(CCNc3ncncc3-c3ccc4c(c3)OCO4)c2c1 -27.8%, COc1ncc2nc(CCc3ccccc3)c(=O)n(-c3ccccc3)c2n1 -22.4%, Cc1cccc(CNc2ncncc2-c2ccccc2C)c1 -10%, O=c1c(CCc2ccccc2)nc2cnc(N3CCNCC3)nc2n1Cc1cccs1 7.64%, CC(NC(=O)Nc1ccc(O)cc1)(C(F)(F)F)C(F)(F)F 5.47% [at 17.2 µM], COCCn1c(=O)c(-c2cccc(C#N)c2)nc2cnc(Oc3cccc(Cl)c3)nc21 -5.9%, COCCn1c(=O)c(-c2ccc(F)cc2)nc2cnc(Nc3cccc(OC)c3)nc21 -8.42%, COc1ccccc1CNc1nc(-c2ccoc2)nc2ccccc12 7.68%, COc1ccc(Oc2ncc3nc(-c4cc(F)cc(F)c4)c(=O)n(C4CC4)c3n2)cc1 -9.27%, COc1ccc(-n2c(=O)c(CCc3ccccc3)nc3cnc(OC)nc32)cc1 -14.2%, CCNc1ncc2nc(-c3cccs3)c(=O)n(CCC#N)c2n1 -3.58%, COc1cccc(-c2cncnc2NCCN2CCOCC2)c1 24.4%, Cc1nc2cnc(N3CCOCC3)nc2n(CCc2ccccc2)c1=O 3.7%, COc1ccc(Oc2ncc3nc(-c4cccc(C#N)c4)c(=O)n(CCC#N)c3n2)cc1 -20.3%, CN(C)c1nc(-c2cccc(NS(C)(=O)=O)c2)nc2ccccc12 11.2%, c1ccc2c(NCCN3CCOCC3)nc(-c3ccoc3)nc2c1 1.61%, COc1cccc(-c2ccc3ncnc(N4CCNCC4)c3c2)c1 1.7%, COc1ccccc1CNc1ncncc1-c1ccccc1Cl -2.69%, CN(C)C(=O)c1ccc(-c2nc(Nc3ccccc3)c3ccccc3n2)cc1 -10.3%, CN(C)Cc1ccccc1-c1ccc2ncnc(N(C)C)c2c1 -1.59%, CN1CCN(c2nc(-c3cccnc3)nc3ccccc23)CC1 5.32%, CCCCN1CCC(COC(=O)c2cc(Cl)c(N)c3c2OCCO3)CC1 -2.87% [at 38 µM], Cn1c(=O)c(-c2ccc(Cl)cc2)nc2cncnc21 -6.64%, O=c1cnc2cnc(OCc3ccccc3)nc2n1CCc1ccccc1 -5.47%, CN(C)c1ncnc2ccc(-c3cccc(NS(C)(=O)=O)c3)cc12 -26.5%, O=c1cc(O)cc(/C=C\c2ccc(O)c(O)c2)o1 -18.8% [at 38 µM], CN(Cc1ccco1)c1cc(-c2ccc3c(c2)OCO3)ncn1 -0.29%, Cc1ccccc1-c1ccc2ncnc(NCCN3CCOCC3)c2c1 13.8%, O=c1c(-c2ccccc2)nc2cncnc2n1Cc1ccccc1 -16.6%, COc1ccc(Oc2ncc3nc(-c4cccc(C#N)c4)c(=O)n(Cc4cccc(OC)c4)c3n2)cc1 7.45%, CC(=O)NCCNc1nc(-c2cccc(C#N)c2)nc2ccccc12 2.77%, COc1ccccc1-c1nc(Nc2ccncc2)c2ccccc2n1 -6.27%, FC(F)(F)c1ccccc1-c1nc(NCc2cccnc2)c2ccccc2n1 5.72%, COCCn1c(=O)c(CCc2ccccc2)nc2cnc(OCc3ccccc3)nc21 -21.6%

Reference: PubChem BioAssay (NCATS)
